Measurements: PubChem BioAssay AID1611 (NINDS Approved Drug Screening Program, 2009)

Assay: inducers of human heat shock response, cell-based, HSE luciferase (AID 1611)
Details: human cells, HSE-luciferase heat shock reporter; stronger effect = higher value

| Compound | fold change |
| --- | --- |
| O=C1c2ccccc2C(=O)C1c1ccccc1 | 331 |
| CCOC(=O)C(Cc1ccc(O)cc1)NC(C)=O (stereo not given) | 0.71 |
| Cc1ccc(C(=O)C(C)CN2CCCCC2)cc1 (stereo not given) | 0.93 |
| Cc1ncc([N+](=O)[O-])n1CCO | 1.2 |
| CN1CCC(=C2c3ccccc3CC(=O)c3sccc32)CC1 | 1.41 |
| O=C1C[C@@H](c2ccc(O)cc2)Oc2cc(O)cc(O)c21 | 0.8 |
| CC[C@@H](C(=O)C(C)[C@@H](O)[C@H](C)CCc1ccc(C)c(O)c1C(=O)O)C1OC(CC)(C2CC[C@](O)(CC)[C@H](C)O2)C[C@@H]1C (stereo not given in full) | 1.12 |
| CC(=O)O[C@]1(C(C)=O)CCC2C3C=C(Cl)C4=CC(=O)[C@@H]5C[C@@H]5[C@]4(C)C3CC[C@@]21C (stereo not given in full) | 9.01 |
| CC(=O)OCC1=C(C(=O)O)N2C(=O)[C@@H](NC(=O)Cc3cccs3)[C@H]2SC1 | 1.09 |
| Cn1c(=O)c2c(ncn2CCO)n(C)c1=O | 0.58 |
| CCn1cc(C(=O)O)c(=O)c2ccc(C)nc21 | 0.98 |
| COC(=O)[C@H]1[C@H]2C[C@@H]3c4[nH]c5cc(OC)ccc5c4CCN3C[C@H]2C[C@@H](OC(=O)c2cc(OC)c(OC)c(OC)c2)[C@@H]1OC | 0.6 |
| Cc1cc(C)nc(NS(=O)(=O)c2ccc(N)cc2)n1 | 1.02 |
| COc1ccc(NS(=O)(=O)c2ccc(N)cc2)nn1 | 1.39 |
| NC(N)=NC(=O)c1nc(Cl)c(N)nc1N | 0.89 |
| O=C(O)c1cc2cc(Cc3cccnc3)ccc2o1 | 0.83 |
| O=C(O)CCCCC1SCC2NC(=O)NC21 (stereo not given) | 2.49 |
| CCN(CC)CC(=O)Nc1c(C)cccc1C | 0.78 |
| CCC(=O)c1ccc2c(c1)N(CC(C)N(C)C)c1ccccc1S2 (stereo not given) | 0.88 |
| CN(C)C(=O)C(CCN1CCC(O)(c2ccc(Cl)cc2)CC1)(c1ccccc1)c1ccccc1 | 1.52 |

| Compound | fold change |
| --- | --- |
| Nc1ccc(S(=O)(=O)Nc2ccccn2)cc1 | 0.76 |
| O=C1c2cccc(O)c2C(=O)c2c(O)cccc21 | 0.86 |
| CN(C)C(=O)Oc1ccc[n+](C)c1 | 1.31 |
| CC(=O)Oc1cccc(O)c1 | 0.84 |
| C[N+](C)(C)CCO | 0.93 |
| O=C(O)C1CCCNC1 (stereo not given) | 0.81 |
| CN1CCN(C(c2ccccc2)c2ccc(Cl)cc2)CC1 (stereo not given) | 1.12 |
| CC(C)(C)NC[C@@H](O)COc1nsnc1N1CCOCC1 | 0.87 |
| C1CNCCN1 | 1.04 |
| COc1ccc(C(=O)c2ccccc2)c(O)c1 | 0.92 |
| COc1ccc(CCN2CCC(Nc3nc4ccccc4n3Cc3ccc(F)cc3)CC2)cc1 | 1.64 |
| C#C[C@]1(OC(C)=O)CCC2C3CCC4=CC(=O)CC[C@@H]4C3CC[C@@]21C (stereo not given in full) | 0.92 |
| O=c1[nH]cc(F)c(=O)[nH]1 | 0.52 |
| CC(=O)[C@@]1(O)CCC2C3C[C@H](C)C4=CC(=O)C=CC4(C)[C@@]3(F)[C@@H](O)C[C@@]21C (stereo not given in full) | 1.43 |
| CC1(C)S[C@@H]2[C@H](NC(=O)[C@@H](N)c3ccc(O)cc3)C(=O)N2[C@H]1C(=O)O | 1.21 |
| CC(C)(Oc1ccc(CCNC(=O)c2ccc(Cl)cc2)cc1)C(=O)O | 1.4 |
| Cn1c(=O)[nH]c2ncn(C)c2c1=O | 1.88 |
| Cc1nnc(SCC2=C(C(=O)O)N3C(=O)[C@@H](NC(=O)Cn4cnnn4)[C@H]3SC2)s1 | 0.8 |
| CC[C@H](C)C(=O)O[C@H]1CCC=C2C=C[C@H](C)C(CCC3C[C@@H](O)CC(=O)O3)[C@H]21 (stereo not given in full) | 1.15 |
| CCCn1c(=O)c2[nH]c(C3CCCC3)nc2n(CCC)c1=O | 0.74 |
